In PubChem BioAssay (NCATS):
Inconclusive results are not listed. Entries that show only a call come without a potency. The source made the active and inactive calls. The call rests on the fitted dose curve; in most records, active means well fitted cell-killing curve with a large enough effect; inconclusive means small, poorly fitted or top-dose-only effect; inactive means flat fitted curve, though single readings scatter.

Test: Cell Viability - LYMP2-021 (AID 974);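 further: compound exposure lasts 24 hours at 37 °C; nearly all actives have a fitted effect of over 55% in size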
Conditions: LYMP2-021 lymphoblastoid cells viability; series mostly up to 92.2 µM
Text: NIH Chemical Genomics Center [NCGC]
NIH Molecular Libraries Screening Centers Network [MLSCN]
National Institutes of Environmental Health Sciences [NIEHS]
National Toxicology Program [NTP]
We have developed a 1536-well cell-based assay for quantitative high throughput screening (qHTS) against a number of cell lines to determine in vitro cytotoxicity of small molecules. This particular assay uses a human lymphoblastoid cell line (LYMP2-021) purchased from Coriell Institute for Medical Research.
NCGC Assay Protocol Summary:
The CellTiter-Glo luminescent cell viability assay (Promega) is a homogeneous method to measure the number of viable cells in culture. The end point readout of this assay is based on quantitation of intracellular ATP, an indicator of metabolic activity, using the luciferase reaction. Luciferase catalyzes the oxidation of beetle Luciferin to oxyluciferin and light in the presence of ATP. The luminescent signal is proportional to amount of ATP present.
Using the CellTiter-Glo luminescent cell viability assay, the amount of cellular ATP was measured in the lymphoblastoid cell line with complete culture medium following compound treatment for 24 hours. The assay was performed in opaque white Kalypsys 1536-well plates. In the screen, tetraoctylammonium bromide was used as positive control. Library compounds were measured for their ability to cause acute toxicity in the cell line, as reflected by a decrease in intracellular ATP levels, in a concentration-dependent manner. […] AC50 values were determined from concentration-response data modeled with the standard Hill equation.
qHTS protocol for CellTiter Glo lymphoblastoid cellular assay
[Step] [Parameter] [Value] [Description]
1. Reagent; 5 uL; 2500 lymphoblastoid cells/well
2. Time; 5 hr; 37 C incubation
4. Controls; 23 nL; Tetraoctylammonium bromide 6.4pM to 92 uM
5. Time; 24 hr; 37 C incubation
6. Reagent; 5 uL; CellTiter Glo reagent
7. Time; 30 min; Room Temperature
8. Detection; Luminescence; Viewlux plate reader
Keywords: cell viability, cytotoxicity, lymphoblastoid cell line, luminescence, NTPHTS, NTPHTS_NCGC, NIEHS, DSSTox, MLSMR, MLSCN, NIH Roadmap, qHTS, NCGC
Potency means the concentration at half of the fitted maximal effect.

SMILES | Potency
COc1cc(C=O)ccc1O | inactive
CCCCC(CC)COC(=O)c1ccccc1C(=O)O (stereo not given) | inactive
O=C(c1ccccc1)c1ccccc1 | inactive
CC(C)(C)c1ccc(O)c(O)c1 | 31.6 µM (active)
Cc1cc(C(C)(C)C)c(O)c(C(C)(C)C)c1 | inactive
Brc1ccccc1-c1ccccc1 | inactive
Oc1ccccc1 | inactive
CC(C)C(C)(C)C(C)(C)C(C)(C)S | inactive
Cc1ccc(O)cc1 | inactive
Nc1cccc2c(N)cccc12 | inactive
Nc1c2ccccc2nc2ccccc12 | 12.6 µM (active)
c1ccc2occc2c1 | inactive
O=C(NO)c1ccccc1 | inactive
CCCC(=O)c1cc(O)c(O)cc1O | inactive
O=C(Oc1ccccc1)c1ccccc1O | inactive
C1=CC2C3C=CC(C3)C2C1 (stereo not given) | inactive
OCc1c[nH]c2ccccc12 | inactive
CCCCCCCCCCCCCCCC[n+]1ccccc1 | 25.1 µM (active)
Nc1ccc(O)cc1 | 31.6 µM (active)
CC(C)(c1ccc(O)cc1)c1ccc(O)cc1 | inactive
